Assay results: PubChem BioAssay (NCI)
Where “and” joins values, the source holds several entries; their conditions need not be identical. Identical values can stand only once. About 83,000 compounds went through this panel and 20% of them were active in at least one assay; those are over-represented in the sample as a whole.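 Plates (96-well) were seeded with cells, treated with compound at one concentration, and incubated for 48 hours before percent growth was determined.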 Unmarked numbers belong to inactive results. Calls of active or inactive are those of the source. Rule for the calls: active = growth percent below 10; inactive = the rest.

Tested on: MDA-MB-468 breast
Assay: NCI-60 one-dose screen, 48 h (100 = growth as untreated, 0 = no growth, -100 = all killed)
Conditions: 10 µM unless noted

SMILES	growth
Nc1c(-c2nc3ccccc3c(=O)[nH]2)nnn1-c1ccc(Cl)cc1	105%
Fc1ccc2c(CN3CCO[C@H](COc4cccc(Cl)c4)C3)c[nH]c2c1	-38.7% (active)
CS(=O)(=O)c1ccc(C(=O)N/N=C/c2ccccc2Cl)cc1	96.1%
CN([N-]C(=O)CC(=O)[N-]N(C)C(=S)c1ccccc1)C(=S)c1ccccc1.[Cu+2]	-58% (active)
CCN(CC)CCCC(C)Nc1c2ccc(Cl)cc2nc2ccc(OC)cc12 (stereo not given)	-63.3% (active)
CCOC(=O)C1=C(C)NC(C)=C(C(=O)OCC)C1c1cc(Br)c(O)c(OC)c1	20.4%
Cc1ccc(S(=O)(=O)O)c(C)c1	107%
CCCCC(=O)Nc1c(C(=O)Nc2ccccc2)sc2nc3c(cc12)C(OC(=O)CCCC)CCC3 (stereo not given)	56.2%
Cc1cccc(/C=C2\CN(C(=O)OC(C)(C)C)C/C(=C\c3cccc(C)c3)C2=O)c1	103%
CC(NC(=O)Oc1cccc2ccccc12)c1ccccc1 (stereo not given)	107%
CCNCCNc1cc(-c2ccc(Cl)c(Cl)c2)c(C#N)c2nc3ccccc3n12	-80.9% (active)
CCCCN(CC)CC(CC)Nc1cc(OC)cc2cccnc12 (stereo not given)	119%
Clc1ccc(-c2nc(-c3cccs3)cn3ccnc23)cc1	-11.1% (active)
NCC(O)C(O)C(O)C(O)CO (stereo not given)	98.7%
CCC1=CC2CN(C1)Cc1c([nH]c3ccccc13)[C@@](C(=O)OC)(c1cc3c(cc1OC)N(C)[C@H]1[C@@](O)(C(=O)OC)[C@H](OC(C)=O)[C@]4(CC)C=CCN5CC[C@]31[C@@H]54)C2 (stereo not given in full)	44.4%
O=C(CSc1nnc(-c2ccc(Cl)c(Cl)c2)n1-c1ccccc1)Nc1ccc(C(=O)/C=C/c2ccc(Cl)cc2)cc1	98.4%
CN1CCN(C(=O)OCc2nc3c(N4CCOCC4)nc(-c4ccccc4)nc3n2C)CC1	-59% (active)
COc1c(C2CC(=O)Nc3c2cnn3Cc2ccco2)cc2c(c1OC)OCO2 (stereo not given)	16.2%
O=C1N[C@H]2[C@H](CS[C@H]2CCCCC(=O)N(CCP(c2ccccc2)c2ccccc2)CCP(c2ccccc2)c2ccccc2)N1	33.8%
COc1ccc2[nH]cc(-c3nc(-c4c[nH]c5c(Cl)nccc45)cs3)c2c1	34.1%

SMILES	growth
N#Cc1c(-c2ccc(F)cc2)c(C#N)c2c(C#N)c(N)nn2c1N	83.5%
Clc1ccc(-c2nnc(Cn3ccnc3)o2)cc1	104%
CCCC(=O)OCC1OC(n2cnc3c(=S)nc[nH]c32)C(OC(=O)CCC)C1OC(=O)CCC (stereo not given)	70.8%
COc1cc(C2CC(c3cc(Cl)c(C)cc3O)=NN2c2ccc(S(N)(=O)=O)cc2)cc(OC)c1OC (stereo not given)	22.7%
O=C(Nc1nc(-c2ccc(Cl)cc2)cs1)c1cc(O)c(O)c(O)c1	55.8%
CC1(C)CC[C@]2(C(=O)NCCNCCN)CC[C@]3(C)C(=CC[C@@H]4[C@@]5(C)CCC(=O)C(C)(C)[C@@H]5CC[C@]43C)[C@@H]2C1	-67% (active)
CCOC(=O)/C(=C/CC/C(C)=C/CC/C(C)=C/CCc1ccoc1)CC(=O)N1CCCCC1	0.246% (active)
C=C1C(=O)O[C@H]2[C@H]1CC/C(COC(=O)c1cc3cc(F)ccc3[nH]1)=C\CC[C@@]1(C)O[C@@H]21	-63.2% (active)
CCCCc1ccc2nc(NC(=O)OC)[nH]c2c1	22.3%
COC(=O)[C@]12CC[C@@H](C)[C@H](C)[C@@H]1C1=CC[C@@H]3[C@@]4(C)C[C@@H](OC(C)=O)[C@H](O)[C@@](C)(COC(C)=O)[C@@H]4[C@H](O)C[C@@]3(C)[C@]1(C)CC2	-90.2% (active)
O=C(CN1CCCCC1)Nc1nc(-c2cc3ccccc3oc2=O)cs1	96.3%
CCCCCCCCCCCCCCCCCC1=NC(C)(C)CN1CC(C)O (stereo not given)	115%
O=C1c2ccccc2-c2nccc3cc(Cl)nc1c23	-87.2% (active)
COc1cc2c(cc1OC)C(Sc1ccc(F)cc1)c1c(nc(N)c(C#N)c1N)O2 (stereo not given)	-56.4% (active)
CC1=C(C)C[C@]2(C(=O)O[C@H]3CCCC[C@@H]32)[S@](=O)C1	114%
COc1ccc(S(=O)(=O)N2CCOCC2)cc1NC(=O)c1[nH]c(C)c2c1CCCCC2=O	105% and 47.2%
CCC(=O)Oc1ccc(/C=N/NC(N)=S)nc1	18.7%
CCOC(=O)Cc1cnn(C)c1NC(=O)c1ccc(Cl)cc1NC(C)=O	89.9%
Fc1ccc(Nc2ccnc(N3CCN(c4ccnc5cc(Cl)ccc45)CC3)n2)cc1	15.9%
CC1=C(C(=O)OCC2CCN(C(=O)OC(C)(C)C)CC2)[C@H](c2cccc(C#N)c2)C2=C(CC(C)(C)CC2=O)N1	59.9%
